Measured values reported in PubChem BioAssay (NCATS).
Results filed as inconclusive are left out. Activity calls are given as the source filed them. Calls come from the whole dose curve; as a rule, active = well fitted curve in the direction sought with a large enough effect; inconclusive = small, poorly fitted or top-dose-only effect, or another doubt; inactive = no such curve, though single readings can be large; an effect the other way counts as inactive or inconclusive.

How the values were obtained:
[1] = COV-362 Cancer Cell Toxicity qHTS against the NCATS CANVASS Library (AID 1347352)
Method in brief: (§1)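 qHTS cytotoxicity: compounds tested in 11 concentrations on 1000 seeded cells per well over 72 h; bortezomib served as control; signal from CellTiter-Glo luminescence.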

[2] = A2780 Cisplatin Sensitive Ovarian Cancer Cell Toxicity qHTS against the NCATS CANVASS Library (AID 1347353); conditions: A2780 ovarian cancer viability, ATPLite luminescence, 72 h; at 46.1 µM (top of the series); note: nearly all actives have a fitted effect of over 60% in size
Method in brief: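 Seventy-two-hour exposure of cisplatin-sensitive A2780 ovarian cells to an 11-concentration qHTS series; cytotoxicity is inferred from loss of ATPLite luminescence. Bortezomib titration served as positive control.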

[3] = UWB1.289-WTBRCA1 Cancer Cell Toxicity qHTS against the NCATS CANVASS Library (AID 1347354); conditions: UWB1.289-WTBRCA1 viability, CellTiter-Glo luminescence, 72 h; at 38.3 µM (top of the series)
Method in brief: as §1

[4] = HEK-293 Cancer Cell Toxicity qHTS against the NCATS CANVASS Library (AID 1347355); conditions: HEK-293 viability, CellTiter-Glo luminescence, 72 h; at 46.1 µM (top of the series); note: nearly all actives have a fitted effect of over 65% in size
Method in brief: as §1

[5] = HPAF-II 24hr Apoptosis Induction qHTS against the NCATS CANVASS Library (AID 1347356)
Method in brief: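 Apoptosis induction in HPAF-II pancreatic cancer cells is measured as caspase-3/7 luminescence after a 24-hour exposure to compounds.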

[6] = HEK293 18hr Apoptosis Induction qHTS against the NCATS CANVASS Library (AID 1347357)
Method in brief: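 Cells seeded at 500/well in DMEM + 10% FBS. Compounds pinned, 11 concentrations. 18 h, 37 degrees C/5% CO2. Caspase-Glo 3/7 added, 15 min RT dark, luminescence read.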

[7] = HPAF-II 12hr Apoptosis Induction qHTS against the NCATS CANVASS Library (AID 1347358)
Method in brief: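 Apoptosis in HPAF-II pancreatic cancer cells is scored as caspase 3/7 luminescence following a 12-hour exposure to an 11-point compound series.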

[8] = HEK293 24hr Apoptosis Induction qHTS against the NCATS CANVASS Library (AID 1347359)
Method in brief: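 HEK293 cells (500/well, DMEM + 10% FBS) were exposed to compounds in an 11-point series for 24 hours at 37 degrees C, then caspase-3/7 activity was read by Caspase-Glo DEVD luciferase luminescence after 15 min.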

[9] = HPAF-II 18hr Apoptosis Induction qHTS against the NCATS CANVASS Library (AID 1347360)
Method in brief: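 Seed HPAF-II cells at 500/well in DMEM + 10% FBS, pin-transfer compounds, incubate 18 hours at 37 degrees C/5% CO2, add Caspase-Glo 3/7 reagent, wait 15 min, read luminescence.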

[10] = HEK293 12hr Apoptosis Induction qHTS against the NCATS CANVASS Library (AID 1347361)
Method in brief: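 Cells are seeded, dosed with an 11-point compound series and incubated 12 hours. Caspase-3/7 activity is detected by luminescent DEVD-substrate reagent after 15 minutes at room temperature.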

Measured: outcome

CN1CCC[C@@H]1c1cccnc1
inactive: [1] | [2] | [3] | [4] | [5] | [6] | [7] | [8] | [9] | [10]
